Mtb UGM inh: blocks M. tuberculosis UGM enzyme | purified UGM, fluorescence polarization probe displacement | 320,000 compounds, 0.06% hits | inhibition, % at 10 µM | AID 504406 | P9WIQ1; in the data active = inhibition above about 10%, passing the limit was not always enough
GDH-TPI counter-1: inhibits GDH-TPI coupling enzymes, artifact for Mtb FBA screen; inhibition, % at 4.8 µM; 360,000 compounds, 1.2% hits; AID 588335; GDH-TPI coupled enzyme counterscreen, NADH absorbance; in the data active = inhibition above about 30%;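 note: 0% = DMSO wells and 100% = wells lacking the enzyme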
FBA Mtb inh: Mtb fructose-bisphosphate aldolase inhibition; purified M. tuberculosis FBA, fluorescence read-out; AID 588726; 360,000 compounds, 2.3% hits; inhibition, % at 1 µM; P9WQA3;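 note: 0% = vehicle and 100% = reference inhibitor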
Target sequence (P9WQA3 whole entry, looked up): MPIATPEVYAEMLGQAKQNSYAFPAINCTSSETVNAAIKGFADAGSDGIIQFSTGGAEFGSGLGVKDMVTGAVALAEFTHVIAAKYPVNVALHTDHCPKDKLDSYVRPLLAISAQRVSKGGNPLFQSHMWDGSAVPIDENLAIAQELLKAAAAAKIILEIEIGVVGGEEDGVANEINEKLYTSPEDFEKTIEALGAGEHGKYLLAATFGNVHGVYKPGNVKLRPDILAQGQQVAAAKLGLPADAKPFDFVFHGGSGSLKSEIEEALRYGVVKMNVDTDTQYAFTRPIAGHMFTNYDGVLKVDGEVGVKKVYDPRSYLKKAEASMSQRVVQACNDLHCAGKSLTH
Rv3671c protease: inhibitors of M. tuberculosis serine protease Rv3671c; inhibition, % at 5.96 µM; 320,000 compounds, 0.048% hits; in the data active = inhibition above about 38%;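 note: extracellular domain of Rv3671c used as enzyme; 0% = enzyme with DMSO and 100% = no enzyme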
Target sequence (P9WHR9 whole entry, looked up, the tested form may be a part): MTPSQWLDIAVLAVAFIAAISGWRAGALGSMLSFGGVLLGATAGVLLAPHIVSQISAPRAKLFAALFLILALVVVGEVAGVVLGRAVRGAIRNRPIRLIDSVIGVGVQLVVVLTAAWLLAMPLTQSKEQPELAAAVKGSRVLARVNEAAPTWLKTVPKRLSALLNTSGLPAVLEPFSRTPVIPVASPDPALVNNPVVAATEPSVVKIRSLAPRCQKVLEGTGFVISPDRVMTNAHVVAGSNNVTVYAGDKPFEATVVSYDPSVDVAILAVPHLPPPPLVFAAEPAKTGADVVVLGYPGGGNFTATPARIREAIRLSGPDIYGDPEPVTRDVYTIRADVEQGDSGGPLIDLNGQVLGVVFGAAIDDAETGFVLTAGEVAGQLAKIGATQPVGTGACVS
Mtb hypoxia rep: reduces hypoxia-regulated biosensor signal in M. tuberculosis; M. tuberculosis hypoxia-regulated fluorescent reporter, fluorescence; fluorescence inhibition, % (no concentration beside the values); 300,000 compounds, 0.1% hits; AID 1159583; in the data active = fluorescence inhibition mostly above about 23%, no sharp cut-off; inactive = mostly below about 17%
FadD28 binding: M. tuberculosis FadD28 bisubstrate binding inhibition; 360,000 compounds, 0.22% hits; FadD28 bisubstrate probe binding, fluorescence polarization; inhibition, % at 12.5 µM; in the data active = inhibition above about 8.5%, passing the limit was not always enough
Mtb FBA confirm: Mtb FBA inhibition, confirmed. shares compounds with FBA Mtb inh. inhibition, % at 1 µM. 5,600 compounds, 78% hits. purified M. tuberculosis FBA, fluorescence read-out;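 note: 0% = vehicle wells and 100% = reference inhibitor wells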
GDH-TPI counter-2: GDH-TPI inhibition counter-screen for FBA inhibitors; 5,600 compounds, 81% hits; inhibition, % at 1 µM; GDH-TPI coupled enzyme counterscreen, fluorescence; shares compounds with FBA Mtb inh; AID 652141; in the data active = inhibition above about 10%
GDH-TPI dose: inhibits GDH-TPI coupling enzymes in dose response. shares compounds with FBA Mtb inh. GDH-TPI coupled enzyme assay, fluorescence, artifact counterscreen. IC50, µM. 170 compounds, 79% hits. AID 652145; call rule not given here
Starred values were filed as active, the others as inactive; / = not tested or not shown; + = active, no number. Only some compounds are listed: those with a hit (about 3.5% of all), similar ones and a draw of the others. Cut-off read from the data, not from the text of the source, unless noted: active = inhibition above about 27%; inactive = the rest.

SMILES | Mtb UGM inh | GDH-TPI counter-1 | FBA Mtb inh | Rv3671c protease | Mtb hypoxia rep | FadD28 binding | Mtb FBA confirm | GDH-TPI counter-2 | others
CCN(CC)C(=O)[C@H]1C[C@H](CC(=O)NCc2ccc(OC)c(OC)c2)C(=O)N2CCc3c([nH]c4cc(-c5ccco5)ccc34)[C@]12C | / | 16.4 | 46.1* | / | -15.0 | -2.1 | 144.2* | 104.6*
CC1=C(C(=O)N2CCOCC2)C(c2ccccc2F)C2=C(CCCC2=O)N1 (configuration not stated) | 2.8 | 13.7 | 27.8* | -0.7 | 3.7 | -2.6 | 92.0* | 61.3*
CC1C(=O)OCC1NC(=O)OCc1ccccc1 (configuration not stated) | / | / | / | / | -1.0 | / | / | /
COc1cc(/C=C/C(=O)Nc2ccc3[nH]c(=O)[nH]c3c2)cc(OC)c1OC | -1.7 | 12.3 | 2.9 | 2.0 | -7.3 | 5.4 | / | /
CCOc1ccc2nc(N3CCOCC3)nc(C)c2c1 | -0.6 | 15.4 | 50.6* | 7.3 | / | 0.5 | 130.9* | 108.9*
CN1C(=O)c2ccccc2N(C)C1c1ccc2c(c1)OCO2 (configuration not stated) | 0.8 | -4.8 | 101.1* | -9.7 | / | -4.3 | 62.9* | 39.3*
CC(=O)CC1c2ccccc2S(=O)(=O)N1C1CCCCC1 (configuration not stated) | / | / | / | / | -0.2 | / | / | /
Cc1ccn2c(C(=O)NN=Cc3cccs3)c(C)nc2c1 | / | / | / | / | 6.8 | / | / | /
CC(=O)N1N=C(c2ccncc2)OC12CCCCCC2 | 0.6 | 6.7 | 77.2* | -11.7 | 13.3 | 1.0 | + | +
CCOC(=O)N1CCC2(CC1)CC(=O)c1c(ccc3oc(C(=O)O)c(C)c13)O2 | 2.2 | 26.7 | 81.5* | -5.8 | 8.8 | -1.7 | 33.3* | 30.1*
Cc1ccc2nc(N(CCN(C)C)C(=O)/C=C/c3cccs3)sc2c1 | / | 22.3 | 4.0 | -4.1 | 6.7 | -0.4 | / | /
CCCC(=O)Nc1ccc(-c2nc3ncccc3o2)cc1 | -3.4 | 30.1 | 86.8* | / | -10.3 | -1.5 | 21.2 | 16.8*
CCCSc1nnc(NC(=O)CSc2sc3c(O)cc(=O)[nH]c3c2C#N)s1 | 0.8 | -3.1 | 92.7* | -10.5 | 2.0 | 15.8* | 12.0 | -1.1 | GDH-TPI dose=>10
CCC(=O)Nc1c(-c2ccc3ccccc3c2)nc2ccccn12 | -1.5 | 15.4 | 50.2* | -5.2 | -19.9 | 0.3 | 62.3* | 75.3*
C=CCc1c(C)nc2cc(-c3ccc(C)cc3)[nH]n2c1=O | 0.4 | -1.5 | 26.9* | 10.2 | -1.0 | 2.4 | + | +
Clc1ccc(C2C3CN(CC4CCCCC4)C(c4ccccc4)C34CC2(c2cccnc2)C4)cn1 (configuration not stated) | / | / | / | / | -2.7 | / | / | /
CNC(=S)NN=Cc1cn(Cc2ccc(C)cc2)c2ccccc12 | / | / | / | / | 3.5 | / | / | /
O=C(CCCCCN1C(=O)c2cccc3cccc(c23)C1=O)NCCO | 0.1 | 6.3 | 35.7* | -2.2 | 14.1 | -1.7 | 89.7* | 74.0*
Nc1nc2c(ncn2-c2ccccc2)c(=O)[nH]1 | / | 9.9 | 1.3 | / | 7.8 | -1.9 | / | /
CCCCOC(=O)NN=C/C=C/c1ccccc1 | / | / | / | / | 10.3 | / | / | /
CCCCCCC(=O)Nc1c2c(nc3ccccc13)N(C)CC2 | 1.9 | 5.8 | 47.8* | -2.7 | / | -0.7 | 93.8* | 100.5*
CCN(CC)c1ccc(C=NOCC(=O)Nc2cccc(C)c2)cc1 | / | / | / | / | -4.9 | / | / | /
O=C(NN=C1CC2CC=CC12)c1ccccc1Cl (configuration not stated) | / | / | / | / | 11.4 | / | / | /
Cc1ccc(-c2nc3ccccc3nc2NN)cc1 | 1.1 | 9.2 | 31.5* | -6.6 | / | -1.8 | 14.2 | 8.8 | GDH-TPI dose=>10
NC(Cc1cc(I)c(O)c(I)c1)C(=O)O (configuration not stated) | / | / | / | / | -11.1 | / | / | /
SMILES | Mtb UGM inh | GDH-TPI counter-1 | FBA Mtb inh | Rv3671c protease | Mtb hypoxia rep | FadD28 binding | Mtb FBA confirm | GDH-TPI counter-2 | others
COc1ccc(-c2ccc(C#N)c(SCC(=O)NC3CC3)n2)cc1OC | 0.4 | 25.0 | 99.2* | -5.8 | 15.2 | 2.0 | 107.9* | 110.6*
Cc1cc(OCC(=O)N[C@@H](Cc2ccccc2)C(=O)O)c2c3c(c(=O)oc2c1)CCCC3 | -1.3 | -5.9 | 50.6* | -3.7 | / | -10.0 | 160.9* | 117.0*
COCC=CC1=CC2=CC(=O)C(C)(OC(=O)c3cnc4ccccc4n3)C(=O)C2=CN1C1CC1 (configuration not stated) | / | / | / | / | 10.8 | / | / | /
C=CCn1c(SCC(=O)NC2CCCCC2)nnc1-c1sc(N)nc1C | -1.3 | 9.7 | 30.3* | 5.6 | / | -0.1 | 114.0* | 96.2*
ON=C(C[n+]1ccccc1)c1ccc(Br)cc1 | / | / | / | / | 5.6 | / | / | /
CCn1cc(C(=O)NCc2ccco2)c(=O)c2cc(F)c(N3CCN(C(=O)c4ccco4)CC3)cc21 | 1.3 | 3.1 | 19.8 | -15.7 | / | -0.3 | / | /
N#CCCN(C(=O)COc1ccc(F)cc1Br)c1ccccc1F | -3.7 | -5.6 | 28.2* | 4.6 | 5.3 | -3.8 | 20.4 | -4.0 | GDH-TPI dose=>10
O=C1Nc2ccc(S(=O)(=O)NCCCO)c3cccc1c23 | 2.7 | 27.9 | 51.9* | / | -7.7 | -0.5 | 94.1* | 61.2*
Cc1cccn2cc(-c3cccc(NC(=O)c4cccs4)c3)nc12 | 0.9 | 5.7 | 0.4 | -5.1 | -6.3 | -13.4 | / | /
COc1ccccc1N1C(=O)NC(=O)/C(=C/c2ccc3c4c(cccc24)CC3)C1=O | -1.3 | 18.0 | 37.7* | -4.5 | 5.6 | 1.3 | 17.5 | -6.0 | GDH-TPI dose=3.89*
CC(=O)N(C(C)=O)c1ncnc2c1c(-c1ccc(Cl)cc1)nn2C(C)(C)C | 2.4 | -1.9 | 50.2* | 0.7 | 2.7 | 0.0 | -1.1 | 0.9
CC1=C(Cl)C2=NS(=O)(=O)CCN2C=C1Cl | -3.4 | 7.6 | 89.3* | -9.6 | -11.1 | 0.2 | 159.4* | 116.1*
CCOC(=O)c1[nH]c2ccc(C)cc2c1NC(=O)CN1CCCCC1 | 4.1 | 15.2 | 21.0 | 14.1 | / | -0.9 | / | /
O=C1CCCCC1Oc1ccc2ccc(=O)oc2c1 (configuration not stated) | -1.5 | 9.5 | 58.2* | 3.0 | 8.7 | -3.6 | + | 174.4*
Cc1c2c(nc3c(C(=O)NC4CCCC4)cnn13)CCCC2 | 1.0 | 18.1 | 21.2 | -5.6 | 9.4 | 0.2 | / | /
C=C(C)COc1ccc2c(C)c(CCC(=O)N3C[C@H]4C[C@@H](C3)c3cccc(=O)n3C4)c(=O)oc2c1 | 3.0 | 23.5 | 70.3* | 7.6 | / | -1.0 | 65.3* | 52.8*
COc1ccccc1OCCn1cc(C=NNC(=O)c2ccncc2)c2ccccc21 | / | / | / | / | 24.7 | / | / | /
CCCn1nc2cc(C(=O)NC3CCc4ccccc43)ccc2c1OCC (configuration not stated) | -3.2 | 0.5 | 39.5* | 2.0 | 17.8 | -2.3 | 71.4* | 63.7*
COc1ccc(C2C=CCN(CC3CC3)CC(=O)N2Cc2ccc(F)cc2)cc1 (configuration not stated) | / | / | / | / | 8.9 | / | / | /
Cc1cc(C)n(CC(=O)NN=Cc2ccc(C)o2)n1 | / | / | / | / | 0.5 | / | / | /
Cc1oc(C=NNS(=O)(=O)c2ccccc2)cc1Br | / | / | / | / | 1.0 | / | / | /

Screens from PubChem BioAssay.
